# Only some compounds are listed: those with a hit (about 2.8% of all), similar ones and a draw of the others.
# PI5P4K alpha inh – inhibitors of human PI5P4K alpha; P48426; AID 652105; PI5P4Kalpha enzyme, ADP-Glo luminescence, 60 min; hits give low values; max response, %; hit rate 1.2% among 330,000; active means max response of -50% or lower; inconclusive means between -30% and -50%; inactive means -30% or higher; further: value at the top dose of about 77 µM; on the % scale 0 is the no-effect control and ±100 the full control effect
#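 Human PI5P4Kalpha with substrate in 0.038 M HEPES pH 7.4, 0.28 mM EGTA, 0.1% CHAPS, 5% DMSO; reaction started with 5 microM ATP (final), 60 min at room temperature. ADP formed read by ADP-Glo luminescence.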
# WRN inhibitor – WRN helicase (human) inhibition; WRN helicase unwinding, fluorescent forked duplex, kinetic; hit rate 0.46% among 360,000; Potency, µM (titrated, usually from 114 µM), for the others: at the highest dose activity change, negative = inhibition, actives largely listed as inhibitors; further: potency means the concentration at half of the fitted maximal effect; on the % scale 0 is the no-effect control and ±100 the full control effect; nearly all actives have a fitted effect of over 55% in size
#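 Kinetic red-fluorescence monitoring (525/598 nm) tracks WRN helicase activity after 100 nM fluorophore-quencher forked duplex and 2 mM ATP are added to 20 nM enzyme pretreated 15 min at room temperature with compound.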
# POLI inh – blocks human DNA polymerase iota activity; Pol iota fluorescent replication assay, 10 min; hit rate 1% among 390,000; Potency, µM (doses to about 115 µM), for the others: top-dose activity, negative = inhibition, actives largely listed as inhibitors; further: potency means the concentration at half of the fitted maximal effect
# Target sequence (Q9UNA4 whole entry, looked up): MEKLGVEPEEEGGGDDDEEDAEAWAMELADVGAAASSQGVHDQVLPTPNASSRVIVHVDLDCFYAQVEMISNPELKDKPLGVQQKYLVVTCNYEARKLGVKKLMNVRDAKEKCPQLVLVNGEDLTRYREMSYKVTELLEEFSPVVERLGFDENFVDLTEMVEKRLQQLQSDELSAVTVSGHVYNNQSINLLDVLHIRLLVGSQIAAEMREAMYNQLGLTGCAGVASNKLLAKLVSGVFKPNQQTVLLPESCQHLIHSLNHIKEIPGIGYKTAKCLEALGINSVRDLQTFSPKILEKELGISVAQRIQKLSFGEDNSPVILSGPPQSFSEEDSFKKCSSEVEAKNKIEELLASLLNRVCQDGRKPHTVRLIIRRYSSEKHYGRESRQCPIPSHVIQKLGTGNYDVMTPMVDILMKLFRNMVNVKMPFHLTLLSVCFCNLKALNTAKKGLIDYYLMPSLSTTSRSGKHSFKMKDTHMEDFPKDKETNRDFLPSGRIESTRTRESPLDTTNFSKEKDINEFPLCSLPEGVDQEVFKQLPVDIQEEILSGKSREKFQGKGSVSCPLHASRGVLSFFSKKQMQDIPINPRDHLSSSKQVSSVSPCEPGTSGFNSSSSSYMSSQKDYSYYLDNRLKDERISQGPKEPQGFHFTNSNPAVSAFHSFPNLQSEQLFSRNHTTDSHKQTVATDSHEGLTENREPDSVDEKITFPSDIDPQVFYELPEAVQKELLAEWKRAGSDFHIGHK
#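 Pol iota at 10 nM preincubated 15 min with compounds at room temperature; reaction started with fluorescent substrate, 50 nM final. Fluorescence read kinetically at 0 and 10 min; buffer-only wells as negative control.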
# POLB inh – blocks human DNA polymerase beta activity. Pol beta primer extension/strand displacement, fluorescence kinetic. Potency, µM (top dose mostly 114 µM), without a hit: at the highest dose activity change, negative = inhibition, most hits filed as inhibitors. hit rate 1.3% among 340,000; further: potency means the concentration at half of the fitted maximal effect; on the % scale 0 is the no-effect control and ±100 the full control effect
#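 Curves were derived by four-parameter Hill fits of normalized qHTS data. The kinetic fluorescent primer-extension read was taken at 0 and 10 min after 50 nM substrate, following a 15 min room-temperature preincubation of 10 nM enzyme with compounds.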
# Pol eta inh – blocks human DNA polymerase eta activity; recombinant Pol eta, fluorescent DNA replication assay; Potency, µM (top dose mostly 114 µM), inactives show at the highest dose activity change, negative = inhibition, hits mostly inhibitors; hit rate 1.2% among 390,000; further: potency means the concentration at half of the fitted maximal effect; on the % scale 0 is the no-effect control and ±100 the full control effect
#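 Pol eta (10 nM) was preincubated with compounds for 15 min at room temperature, after which fluorescent replication substrate (50 nM final) was added to start the reaction. Fluorescence was read kinetically at 0 and 10 min.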
# Pol kappa inh – DNA polymerase kappa (human) inhibition. hit rate 0.53% among 400,000. purified Pol kappa, fluorescent DNA synthesis assay, 10 min. AID 588579. Potency, µM (top dose mostly 107 µM), for the others: top-dose activity, negative = inhibition, most hits filed as inhibitors; further: potency means the concentration at half of the fitted maximal effect; on the % scale 0 is the no-effect control and ±100 the full control effect
#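 Activity was followed as the change in fluorescence between reads at 0 and 10 min after starting the reaction with 50 nM substrate. Beforehand, 10 nM polymerase had been preincubated with compound for 15 min at room temperature.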
# * hit, by the source's call; ? = inconclusive; · = no result given; [ ] = dose if it differs, or a comment. Unless noted, the call rests on the fitted dose curve; in most records, active means well fitted curve in the direction sought with a large enough effect; inconclusive means small, poorly fitted or top-dose-only effect, or another doubt; inactive means no such curve, though single readings can be large; an effect the other way counts as inactive or inconclusive.
SMILES,PI5P4K alpha inh,WRN inhibitor,POLI inh,POLB inh,Pol eta inh,Pol kappa inh
Cn1nnnc1SCCCNCc1cc(Cl)ccc1OCc1ccccc1,·,·,4%,3%,-20%,0%
O=C(NC(=S)NNC(=O)c1ccco1)c1ccccc1,-18,9%,43%,-9%,-19%,-13%
CCc1cccc(C)c1NC(=O)C1=C(C)C(=O)OC12CCC(C)CC2 (centres undefined),·,·,9%,56%,·,-7%
NC(N)=NN=C(c1ccc(F)cc1)c1ccc(C(F)(F)F)cc1,-1,-1%,1%,·,?,-1%
Cc1ccc(CN(C(=O)c2ccc([N+](=O)[O-])cc2)C2CCS(=O)(=O)C2)o1 (centres undefined),-25,-1%,16%,10%,-7%,0%
Cc1ccc(C)n1-c1ccc(C(=O)NCc2ccncc2)cc1,-7,-7%,-18%,3%,-16%,3%
COc1ccc2cc(/C=C3\SC(=S)NC3=O)c(N3CCOCC3)nc2c1,-62*,-7%[11.6 µM],-6%,?,20µM*,-25%
O=C(O)c1ccc(N/N=C/c2ccc(-c3cccc(Cl)c3)o2)cc1,-2,-18%,?,?,79µM*,-23%
CCOc1ccc(NC(=O)Nc2ccc3c(c2)CCC3)cc1,-3,1%,31%,25µM*,-11%,10%
CCC(C(=O)NC1CCCC1)n1c(-c2cc3ccccc3[nH]2)nc2ccccc21 (centres undefined),0,-7%,·,·,·,·
COc1ccc(C2C=C(c3ccccc3)Nc3nc(NS(=O)(=O)c4ccc(Cl)cc4)nn32)cc1 (centres undefined),·,·,28%,12%,89µM*,1%
CCCC[C@H](CC)CN=C(N)NC(N)=NCCCCCCN=C(N)NC(N)=NC[C@@H](CC)CCCC,·,·,·,·,·,-7%[12 µM]
Cc1c(C(=O)Nc2cccc(C(F)(F)F)c2)oc2ccc(S(=O)(=O)N3CCC4(CC3)OCCO4)cc12,·,·,3%,-10%,-5%,-5%[60.1 µM]
Cc1cccc2c(N=Nc3ccc(S(=O)(=O)Nc4ccc(Cl)cc4)cc3[N+](=O)[O-])c(O)[nH]c12,-74*,-13%,7%,-2%,1%,-18%
O=[N+]([O-])c1ccccc1S(=O)(=O)Nc1ccc(S(=O)(=O)Nc2nccs2)cc1,-6,-21%,?,1%,0%,3%
COc1cc(OC)c2ccc(=O)oc2c1C(CC(=O)N1CCCC(C)C1)c1ccc2c(c1)OCO2 (centres undefined),?,-19%,?,40µM*,40µM*,?
CCCCCc1c2c(cc(O)c1C(=O)O)OC(=O)c1c(cc(OC)cc1C(=O)CCCC)O2,?,?,?,50µM*,79µM*,?
Fc1ccc(-[n+]2nc(Nc3ccccc3)sc2-c2c3ccccc3cc3ccccc23)cc1,-63*,-5%,?,8%,-12%,-4%
Cc1ccc(-n2c(O)c(C=Nc3cc(C)on3)c3ccccc3c2=O)c(C)c1,-1,50µM*,2%,?,-11%,-16%
O=C(Cc1ccccc1)NCC1CCCO1 (centres undefined),·,-3%,20%,-15%,-5%,-21%
Cc1ccccc1NC(=O)c1c(C)oc2ccc(O)c(CN3CCCC3)c12,·,·,16%,1%,-13%,16%
Cc1c([N+](=O)[O-])cc(C(=O)Oc2ccc(Br)cc2C(=S)N2CCCCC2)cc1[N+](=O)[O-],-18,-15%,89µM*,5%,?,-13%
CCCC[n+]1ccn(-c2nc3ccccc3nc2[N-]S(=O)(=O)c2cccs2)c1,9,-7%,47%,18µM*,-7%,-15%
CNC(=O)c1ccc2nc(-c3ccco3)c(-c3ccco3)nc2c1,·,·,8.9µM*,·,·,8.9µM*
O=C(COc1cccc(F)c1)Nc1nc(-c2cccnc2)cs1,-6,-7%,29%,·,3%,-20%
SMILES,PI5P4K alpha inh,WRN inhibitor,POLI inh,POLB inh,Pol eta inh,Pol kappa inh
Cc1ccc(NC(=O)C2CCN(S(=O)(=O)c3ccccc3)CC2)cc1,-12,-34%,-2%,7%,-11%,-7%
O=C(CSc1nc(NS(=O)(=O)c2ccccc2)cc(=O)[nH]1)Nc1ccc(F)cc1,·,?,18µM*,25µM*,?,50µM*
CC(=O)N1CCc2c(sc(NC(=O)c3ccc([N+](=O)[O-])o3)c2C(N)=O)C1,-65*,-12%,·,·,50µM*,·
C=CCn1c(SCC(=O)c2cccs2)nnc1-c1cccc(OC)c1,·,2%,-14%,?,9%,-3%
Oc1cc2c(c(Cl)c1O)CCNC[C@H]2c1ccccc1,·,·,·,·,·,-13%[19.4 µM]
CC(C)(C)C1CCc2c(C(=O)N/N=C/c3cccs3)csc2C1 (centres undefined),·,-9%,?,6%,-12%,-7%
Cc1ccnc(NC(=O)Nc2ccc3c(c2)N(C)C(=O)CS3)c1,-27,-31%[57.1 µM],-4%,-1%,4%,-16%
Cc1nn(-c2ccccc2)c(Cl)c1/C=C1\SC(=S)N(CCCCCC(=O)O)C1=O,2,-23%,-18%,27%,25µM*,-7%
NC(Cc1cccc(-c2ccccc2CP(=O)(O)O)c1)C(=O)O (centres undefined),·,·,7%[58.9 µM],1%[57.1 µM],0%[57.1 µM],-6%[60.1 µM]
CN(C)C(CNC(=O)CCc1nc2sc3c(c2c(=O)[nH]1)CCCC3)c1ccccc1 (centres undefined),-12,-18%,?,·,-2%,-14%
COc1cccc(-c2ccc(CN3C(C(C)C)C(=O)N(Cc4cn(CCC5OCCO5)nn4)CCS3(=O)=O)cc2)c1OC (centres undefined),8,-5%,·,·,·,·
Nc1cc(C(=O)OCC(=O)c2ccc(CC(=O)N3CCOCC3)s2)ccc1Cl,-52*,-28%,13µM*,·,28µM*,?
Cc1ccccc1C(=O)OCc1cc(=O)n2nc(C3CCCCC3)sc2n1,·,·,28%,3%,-16%,-4%
COc1ccc(CC(=O)Nc2ccc(-c3cn4ccccc4n3)cc2)cc1,1,5%,2%,1%,4%,-16%
O=C(N/N=C/C=C/c1ccco1)C(O)c1ccccc1 (centres undefined),·,-27%,13µM*,·,50µM*,?
N=C1/C(=C/c2cccn2-c2ccc([N+](=O)[O-])cc2)C(=O)N=C2SC=CN12,?,-12%[11.6 µM],?,?,?,-17%
CS(=O)(=O)Nc1ccc(-c2ccc(/C=C3\SC(N)=NC3=O)o2)cc1,-65*,?,?,40µM*,?,-8%
O=C(Cn1ncc2c3ccccc3n(Cc3cccc(Cl)c3)c2c1=O)N1CCCCCC1,·,·,?,25µM*,-20%,-25%
O=c1cc(CSc2n[nH]c(-c3ccncc3)n2)nc2sccn12,?,0%[11.6 µM],50µM*,10µM*,?,?
Cn1cc(/C=C/c2ccc3ccccc3n2)c2ccccc21,·,·,2%,·,·,2%
O=C(Nc1cccc(Cl)c1)OCCOC(=O)Nc1cccc(Cl)c1,-9,-13%,-29%,·,-19%,3%
CCOc1ccc(C(=O)NCc2ccco2)cc1OCC,2,-24%,85%,22%,5%,-11%

# Assay outcomes deposited in PubChem BioAssay by National Center for Advancing Translational Sciences (NCATS).
